Laboratory results taken from the supplement of paper PMC3334620.
The full ranking holds about 33,000 sequences; the median of “E-score (-0.5 to 0.5)” is about -0.012, and the highest 2% start at about 0.29. The full list was thinned out, with the highest values kept by preference.

target: T1, Ybr033w (UniProt P38073); experiment: PBM E-score (8-mer binding enrichment) (E-score (-0.5 to 0.5)); higher = stronger / more preferred TF binding; settings: protein concentration: 200 nM; construct: GST-full length
T1 sequence: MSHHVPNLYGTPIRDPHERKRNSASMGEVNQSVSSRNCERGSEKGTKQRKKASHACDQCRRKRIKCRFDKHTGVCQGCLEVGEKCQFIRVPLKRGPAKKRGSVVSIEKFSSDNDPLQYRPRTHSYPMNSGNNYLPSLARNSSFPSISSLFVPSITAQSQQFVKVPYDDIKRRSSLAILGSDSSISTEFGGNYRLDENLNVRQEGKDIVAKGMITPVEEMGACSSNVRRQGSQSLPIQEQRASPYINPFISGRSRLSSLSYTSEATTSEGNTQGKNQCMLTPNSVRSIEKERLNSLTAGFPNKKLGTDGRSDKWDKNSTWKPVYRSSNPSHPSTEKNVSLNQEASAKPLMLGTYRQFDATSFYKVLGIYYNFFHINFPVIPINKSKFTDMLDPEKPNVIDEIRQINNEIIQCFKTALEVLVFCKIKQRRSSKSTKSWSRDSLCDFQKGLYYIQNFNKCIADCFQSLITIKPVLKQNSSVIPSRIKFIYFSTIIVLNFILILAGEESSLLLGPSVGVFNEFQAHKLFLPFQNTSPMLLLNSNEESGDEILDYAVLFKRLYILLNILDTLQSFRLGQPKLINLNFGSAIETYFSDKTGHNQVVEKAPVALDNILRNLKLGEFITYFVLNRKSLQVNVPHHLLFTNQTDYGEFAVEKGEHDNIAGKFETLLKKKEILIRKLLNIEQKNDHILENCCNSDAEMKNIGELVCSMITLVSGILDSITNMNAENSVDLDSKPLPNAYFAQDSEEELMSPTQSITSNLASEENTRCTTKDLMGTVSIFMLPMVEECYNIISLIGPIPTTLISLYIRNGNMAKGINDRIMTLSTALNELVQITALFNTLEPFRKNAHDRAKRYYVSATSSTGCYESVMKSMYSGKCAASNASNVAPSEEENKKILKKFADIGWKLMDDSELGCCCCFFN
Method in brief: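 Full-length yeast transcription factors or their DNA-binding domains, GST-tagged and expressed with PURExpress, were applied at about 100-200 nM to universal all-10-mer Agilent arrays. These arrays had been made double-stranded by primer extension on fresh or once-stripped slides. Detection used fluorescent anti-GST, normalisation used masliner, and E-scores for ungapped eight-base words pooled with reverse complements came from the Universal PBM Analysis Suite.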

Row | Sequence | PBM E-score
1 | ACAGAAGA | 0.0639
2 | ATAATCCG | 0.383
3 | ATCTTTTA | 0.236
4 | AAATAAGC | 0.0677
5 | CAGACTTA | -0.189
6 | CAGTAATG | 0.282
7 | CTCTATCA | -0.0434
8 | AGGGGAAA | 0.0237
9 | CTCAAAAC | 0.217
10 | AAAATAAG | 0.207
11 | CACAAATG | 0.0361
12 | GAATATTA | 0.315
13 | CAAGTCGA | -0.0109
14 | CTGCTAAG | -0.132
15 | GGATGAAC | 0.292
16 | AGCTCTTC | 0.0781
17 | CCTGCCCG | -0.354
18 | AGAATTTC | 0.0968
19 | ATAAACAT | 0.289
20 | ATTCCACA | 0.335
21 | ACAATTAC | 0.202
22 | ATTAAGCA | -0.0125
23 | ATGATTTA | 0.253
24 | ATTATACA | 0.222
25 | ATTCTTAA | 0.0371

Row | Sequence | PBM E-score
26 | AAATTTAA | 0.29
27 | AATTATAC | 0.284
28 | CATTATCG | 0.0618
29 | ATTAGATC | 0.0257
30 | GCCGCTAC | -0.121
31 | CTGTTCTA | -0.094
32 | ACTAATAG | 0.2
33 | CTAGCGAG | -0.177
34 | GACTCCCA | -0.305
35 | GCTGCTCA | -0.11
36 | ATATTTAC | 0.215
37 | ACCCACCC | 0.0336
38 | CTTTTATC | 0.232
39 | CTCTAGGC | -0.153
40 | TAACGATA | 0.292
41 | CATTCCGA | 0.15
42 | ATTCCGAA | 0.32
43 | AATGTGAA | 0.313
44 | CAGGTAGA | -0.138
45 | CTATTAAA | 0.196
46 | CATTCTCC | 0.0353
47 | TAGCTTGA | -0.0114
48 | TAAATAAA | 0.301
49 | ATGTTCAG | -0.137
50 | TGGATAAA | 0.391

Row | Sequence | PBM E-score
51 | TATATATA | 0.28
52 | AATATTGT | 0.298
53 | AACAGTGA | -0.0153
54 | CAGATTAG | -0.134
55 | TAATAAAA | 0.365
56 | CACATCAA | 0.127
57 | GATACCCA | 0.0285
58 | CATAATTC | -0.00123
59 | CGCGAAGC | 0.0254
60 | CCGGATGA | 0.289
61 | AACTAACT | 0.126
62 | ATTAATAG | 0.373
63 | AGTAGATA | 0.311
64 | CATTCTGC | 0.09
65 | AAAAACCT | 0.307
66 | GAATTTAA | 0.0723
67 | TATTTCAA | 0.338
68 | GGTAATTA | 0.175
69 | ACCGCACT | -0.0787
70 | AAAAATAA | 0.275
71 | ACCTGGGC | -0.362
72 | GCGGAAGA | 0.236
73 | AACCAGCC | -0.0273
74 | GGGGAATA | -0.0146
75 | CAGTTGAA | 0.00266

Row | Sequence | PBM E-score
76 | GACGACAA | 0.293
77 | CTTAATGA | -0.0192
78 | AGAGTAAG | 0.126
79 | ACAGCTGC | -0.0919
80 | ATCGACAC | -0.0724
81 | CTTAGAAA | 0.138
82 | CTTAACAC | 0.112
83 | TTCAAAAA | 0.239
84 | GTTCAGCA | -0.0295
85 | AAGAAAAA | 0.258
86 | CCTTGCTA | 0.00278
87 | GTGATAAA | 0.102
88 | ACCAACAC | -0.0108
89 | GGCTTCGA | -0.138
90 | AAGTAATA | 0.0769
91 | CCGGATAG | 0.0368
92 | AGATTCTA | 0.106
93 | ATAGGTTC | 0.143
94 | AGTTGTTA | 0.174
95 | ATCAATTC | 0.125
96 | TATTGTGA | 0.105
97 | GCTTATGA | -0.0277
98 | ATTTTATA | 0.309
99 | CTAATCCC | -0.0661
100 | CCAAAATA | 0.182

Row | Sequence | PBM E-score
101 | GGAAATTA | 0.264
102 | ATCTACCC | 0.0482
103 | GCGGGACA | -0.243
104 | ATCTTCTC | 0.0573
105 | ATTTGGCC | -0.0178
106 | CAAATATA | 0.281
107 | AAAAATTT | 0.283
108 | AATTTTAA | 0.285
109 | GTAAATTA | 0.193
110 | GCGCACAA | -0.0152
111 | ACTAGTCT | -0.0233
112 | TATTAATA | 0.101
113 | ACAATTCG | 0.0965
114 | ATAGGTAG | 0.0525
115 | TAATATTA | 0.342
116 | CGTGGTTA | -0.0128
117 | ACGCAACG | 0.0621
118 | ATCACAAG | 0.107
119 | AGAGGAAT | -0.012
120 | AACAGATA | 0.096
121 | AATTCCCA | 0.171
122 | CTAATTTA | 0.257
123 | AATTTACT | 0.311
124 | CCACTACC | -0.149
125 | GAACTTCA | 0.0447

Row | Sequence | PBM E-score
126 | GATTAATA | 0.328
127 | CATGGTGA | 0.137
128 | GAATTCTA | 0.176
129 | TCCAATCA | 0.0621
130 | GAGGCCTC | -0.37
131 | CAGAAAAA | 0.0895
132 | GATTAAAA | 0.311
133 | CGAATTAA | 0.112
134 | TATTAAAA | 0.312
135 | ATCTGGGC | -0.0818
136 | ACAAATTA | 0.328
137 | CGGAATTC | 0.0496
138 | CAAAGTAA | 0.186
139 | ATATGATA | 0.347
140 | CCGGATAA | 0.454
141 | CTGATTTA | 0.156
142 | AGTATATG | 0.0561
143 | TCACACGA | -0.00326
144 | AAGTCTTA | -0.00514
145 | GTCCAGAC | -0.308
146 | ATAAAAAT | 0.193
147 | ATATTTCC | 0.349
148 | ATCGAAAT | 0.119
149 | TACAGATA | 0.291
150 | CGGAAAGA | -0.0353

Row | Sequence | PBM E-score
151 | GTGATCAC | -0.181
152 | TGAGGACA | 0.00432
153 | ATAATTTG | 0.35
154 | GGGAAAAC | 0.0792
155 | CACGACAA | -0.0495
156 | TAGGCTGA | -0.0515
157 | AACATATA | 0.298
158 | AGCTCTGG | -0.197
159 | TACTACCA | 0.106
160 | AATTAACT | 0.219
161 | AAATGGCA | 0.101
162 | ATGATTAA | 0.231
163 | AAAATTAC | 0.22
164 | AAATTAAG | 0.144
165 | GATAAATA | 0.4
166 | CTTTAGTA | 0.0159
167 | GGCTAGGA | -0.106
168 | CTTATTTC | 0.235
169 | CTGCAAAA | 0.022
170 | ATTTATTG | 0.0954
171 | GAAAATTA | 0.331
172 | AACTTAAG | 0.0775
